Measured values reported in PubChem BioAssay AID488890 (Southern Research Specialized Biocontainment Screening …, 2010).
Screen size: about 320,000 compounds; about 1,300 (0.41%) were called active. Inconclusive results (about 3%) are left out. How the calls were made is not given here. A selection follows. Potency and affinity values are given separately. Peptide text beside a SMILES is read from it. * marks the point of attachment. Boc = CC(C)(C)OC(=O)*; OtBu = CC(C)(C)O*

Test: growth inhibition of non-replicating M. tuberculosis (AID 488890);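 further: plate controls were DMSO cells for no effect and high antibiotic wells for full effect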
Conditions: Mycobacterium tuberculosis non-replicating, at 25 µM, stronger effect = higher value

Point of comparison: `COC(=O)C1ON2OC(C(=O)OC)C(C(=O)OC)C2C1CC(C)=O` (stereo not given), inhibition -1.62%. Against it:
- O=C(c1cccs1)N1CCN(C2CCCCC2)CC1 — higher, 14.6%
- O=C(CSc1nnc(CNC(=O)c2ccccc2F)o1)NCC1CCCO1 (stereo not given) — higher, 4.55%
- Cc1cc(C)c(C)c(C(=O)COC(=O)CNC(=O)CNC(=O)c2ccco2)c1C — higher, 6.12%
- CN(C)/C=N/c1cc(=O)[nH]c(=O)n1CC1CC1 — higher, -0.07%
- O=C(Oc1c(Br)cc(Br)c2cccnc12)N1CCCCC1 — higher, 43.3%
- O=C(Oc1c(Cl)cc(Cl)c2cccnc12)N1CCCCC1 — higher, 22.4%
- O=C(COc1ccc2ccccc2c1Br)N1CCCCC1 — higher, 76.2%
- CN1CCN(C(=O)COc2ccc3ccccc3c2Br)CC1 — higher, 37.4%
- O=C(COc1ccccc1F)Nc1c2c(nn1-c1ccccc1)CS(=O)(=O)C2 — higher, 16.8%
- Cc1ccc(OCC(O)Cn2c(N3CCOCC3)nc3c2c(=O)[nH]c(=O)n3C)cc1 (stereo not given) — higher, 14.4%
- COc1cccc(/C=N/N2CCN(c3ccccc3OC)CC2)c1 — higher, 2.17%
- CCCCC[C@@H]1C=C(C(=O)O)[C@H](c2ccc3c(c2)OCO3)N1S(=O)(=O)c1ccc(C)cc1 — higher, 27.2%
- Cc1ccc(-c2nnc(C)c(N3CC(C)OC(C)C3)n2)cc1 (stereo not given) — higher, 2.5%
- Cc1ccc(-c2nnc(C)c(N3CCOCC3)n2)cc1 — higher, 7.79%
- CCOC(=O)C1=C(N)OC2=C(C(=O)CC(C)(C)C2)C1c1ccc(C)s1 (stereo not given) — higher, 64.3%
- O=C(COC(=O)c1cccnc1Cl)NCCCc1ccccc1 — higher, 27.7%
- COc1ncccc1-c1nnn(-c2ccccc2Br)n1 — higher, 3.8%
- C#CCOc1ccc2c(c1)c(C(C)=O)c(C)n2Cc1ccccc1 — lower, -5.53%
- CCOC(=O)COc1ccc2c(c1)c(C(C)=O)c(C)n2-c1ccccc1 — higher, 19.1%
- O=C(COc1ccc(F)cc1Br)NCc1ccccn1 — higher, 28.1%
- COc1ccc(S(=O)(=O)NCc2ccncc2)cc1NC(=O)c1ccc(Cl)cc1 — higher, 5.22%
- Cc1oc2c(c(=O)c1C)C(=O)CC(c1ccccc1)C2 (stereo not given) — lower, -6.93%
- Cc1c(C(=O)O)[nH]c2c1C(=O)CC(c1ccccc1)C2 (stereo not given) — higher, 4.15%
- Cc1cc(Cl)ccc1N1C(=O)CC(NNC(=O)c2cccnc2)C1=O (stereo not given) — higher, 5.86%
- CCS(=O)(=O)N1CCC(NC(=O)C2CCCCC2)CC1 — lower, -9.82%
- CCOC(=O)c1csc(NC(=O)COc2ccc(Cl)cc2Cl)n1 — higher, 80.3%
- CC(=O)c1csc(COc2ccccc2)n1 — higher, -0.92%
- CCOC(=O)c1csc(N)n1 — lower, -4.96%
- CCOC(=O)c1csc(-c2ccc(OC)c(OC)c2)n1 — higher, 32.3%
- CCC(=O)NNC(=O)c1cc(COc2cc(Cl)cc(Cl)c2)on1 — higher, 40%
- Cc1onc(-c2ccccc2)c1-c1csc(COc2ccccc2)n1 — higher, 33.1%
- CC(C)NC(=O)NNC(=O)c1cc(COc2cc(Cl)cc(Cl)c2)on1 — higher, 31.8%
- CCOC(=O)c1csc(NC(C)=O)n1 — higher, -1.23%
- COc1ccc(OC)c(Nc2nc(N)nc(CSc3nnc(N)s3)n2)c1 — lower, -6.45%
- N#CC1(NC(=O)CSc2nnc(-c3ccccc3F)n2N)CCCCC1 — lower, -6.24%
- O=C(CCN1C(=O)C2CC=CCC2C1=O)NC1CCCCC1 (stereo not given) — higher, -1.44%
- COc1ccc(-c2cn(-c3ccc(Cl)cc3)c3[n+]2CCCCC3)cc1 — higher, 10.6%
- O=C(c1ccc(N2CC3CC(C2)c2cccc(=O)n2C3)c([N+](=O)[O-])c1)N1CCCC1 (stereo not given) — lower, -6.65%
- O=C(C1=NN[C@@H]2C(=O)N(Cc3ccccc3)C(=O)[C@H]12)c1ccc(F)cc1 — higher, 5.43%
- N#CCP(=S)(c1ccccc1)c1ccccc1 — higher, 24.1%
- CCCNC(=O)C(Cc1ccccc1)NC(=O)c1ccc(-c2ccccc2)cc1 (stereo not given) — higher, 4%
- COc1ccc(CN(CC2CCC(C(=O)O)CC2)C(=S)Nc2cc(Cl)ccc2OC)cc1 (stereo not given) — higher, 2.05%
- CC(NC(=O)C(CC(=O)OC(C)(C)C)NC(=O)OC(C)(C)C)C(N)=O (stereo not given) (Boc-Asp(OtBu)-Ala-NH2; configuration not given here) — higher, -0.24%
- CCOC(=O)c1ccccc1-c1csc(N)n1 — higher, 6.53%
- Nc1nonc1-c1noc(COc2ccccc2Cl)n1 — higher, 5.72%
- CC(=O)c1csc(COc2ccc(Cl)cc2)n1 — higher, 38.9%
- CCOC(=O)c1csc(NC(=O)c2ccc(OCC)cc2)n1 — higher, 19.8%
- Cc1onc(C(=O)NN)c1-c1csc(COc2ccc(Cl)cc2)n1 — higher, 13.2%
- Cc1onc(-c2ccc(Cl)cc2Cl)c1-c1csc(COc2ccccc2)n1 — lower, -7.56%
- CCn1cc(C(=O)NCC2CCCO2)c(=O)c2cc(S(=O)(=O)N3CCCCCC3)ccc21 (stereo not given) — higher, 4.04%
- COc1ccccc1C(=O)Nc1c2c(nn1-c1cccc(C)c1C)CS(=O)(=O)C2 — higher, 2.28%
- CC(C)c1ccc(NC2CCCN(C(=O)c3ccc(Cn4cnnn4)cc3)C2)cc1 (stereo not given) — higher, 10.9%
- CS(=O)(=O)N1CCCC(C(=O)Nc2ccc(F)c(F)c2)C1 (stereo not given) — lower, -12.2%
- Nn1c(SCC(=O)Nc2ccc3c(c2)OCCO3)nncc1=O — lower, -11.2%
- NC(=O)c1ccccc1N/C=C/C(=O)c1ccco1 — higher, -0.65%
- Cc1ccc(N/C=C/C(=O)C(C)(C)C)c(O)c1 — higher, 6.34%
- Cc1ccc(N/C=C/C(=O)c2ccco2)c(O)c1 — higher, 12.5%
- CCOc1ccccc1N/C=C/C(=O)C(C)(C)C — higher, 0.25%
- C=C(C)COc1ccc(-c2[nH]ncc2Oc2ccc(OC)cc2)c(O)c1 — lower, -5.21%
- COc1ccc(C(c2c(N)[nH]c(=S)[nH]c2=O)c2c(N)[nH]c(=S)[nH]c2=O)cc1 — lower, -18.4%
- COc1ccc(-c2nc(CCl)cs2)cc1 — higher, 7.52%
- COc1ccc(-c2csc(-c3ccc(O)cc3)n2)cc1 — higher, 40%
- O=C(CSc1c2c(nc3cc(Cl)ccc13)CCCC2)NCCCN1CCOCC1 — higher, 50%
- Cc1[nH]c(=S)c(C#N)c2c1CCCC2 — higher, 16.1%
- COc1ccc(CNc2nc3nc(C)c(Cl)c(=O)n3[nH]2)cc1 — higher, 28.1%
- CC(OC(=O)c1cc(S(=O)(=O)N2CCOCC2)ccc1Br)C(=O)N1CCOCC1 (stereo not given) — higher, 6.34%
- CCC1Oc2ccccc2N(CC(=O)NCCCN2CCCCC2CC)C1=O (stereo not given) — higher, 1.4%
- CCOC(=O)c1ccc(NC2c3ccccc3C(=O)N2c2ccccn2)cc1 (stereo not given) — lower, -6.64%
- NS(=O)(=O)c1ccc(NC2=CC(=O)C(=O)c3ccccc32)cc1 — higher, 36.2%
- O=C1C=C(Nc2ccccc2)C(=O)c2ccccc21 — higher, 56.9%
- CCOC(=O)c1ccccc1NC1OC(=O)c2ccccc21 (stereo not given) — lower, -8.12%
- CCOC(=O)c1ccc(NC(=O)C(C)N2C(=O)c3ccccc3C2=O)cc1 (stereo not given) — lower, -8.22%
- CC(=O)Nc1ccc(NC2=CC(=O)c3ccccc3C2=O)cc1 — lower, -2.89%
- CCOC(=O)c1c(C)[nH]c(C(=O)COC(=O)Cn2cc(C(F)(F)F)ccc2=O)c1C — higher, 2.63%
- CCCc1nnc(NC(=O)CCC(=O)Nc2ccc(F)cc2)s1 — lower, -5.14%
- CCN(C(=O)c1ccc(Cl)c(S(=O)(=O)Nc2c(C)n(C)n(-c3ccccc3)c2=O)c1)c1ccccc1 — higher, 5.47%
- CCN(CC)C(=O)Cn1cc(C(=O)C(=O)N2CCCc3ccccc32)c2ccccc21 — higher, 16.8%
- Cc1cc(/C=C2\NC(=O)NC2=O)c(C)n1-c1cccnc1 — lower, -6.79%
- S=C(Nc1ccccc1)N1CCC(Cc2ccccc2)CC1 — higher, 5.68%
- COc1ccc(O)c(/C=N/NC(=O)c2cccc(N3CCCC3=O)c2)c1 — higher, 5.55%
- O=C(N/N=C/c1cc(Br)ccc1O)c1cccc(N2CCCC2=O)c1 — higher, 54.7%
- CCC1(CC)C(=O)N(C)C(=O)NC1=NC — lower, -9.72%
- O=[N+]([O-])c1cccc(/C=N\N=C2c3ccccc3-c3ccccc32)c1O — higher, 22%
- CN(C)/N=C/c1cc([N+](=O)[O-])ccc1O — lower, -5.98%
- O=C(N/N=C\c1cc2c(cc1[N+](=O)[O-])OCO2)c1cccs1 — higher, 16.5%
- O=C(N/N=C/c1ccccc1[N+](=O)[O-])c1cccs1 — higher, 55.4%
- O=[N+]([O-])c1cccc(C=Nc2cccc3ccccc23)c1O — higher, 55.1%
- O=[N+]([O-])c1ccc(O)c(/C=N\N=C2c3ccccc3-c3ccccc32)c1 — higher, 72.8%
- c1ccc(CN2CCNCC2)nc1 — lower, -22.1%
- CCOc1ncccc1C(=O)OCC(=O)N1CCN(S(=O)(=O)c2ccccc2)CC1 — lower, -4.22%
- CCOc1ccc(/C=N/OCC(=O)NCc2ccc3c(c2)OCO3)cc1OC — higher, 13%
- CCNC(=O)CSc1nnc(-c2cccs2)o1 — higher, 61.4%
- Cc1ccc(S(=O)(=O)Nc2cccc3ncccc23)cc1 — higher, 15.3%
- Cc1ccc(S(=O)(=O)Nc2ccnc3ccccc23)cc1 — lower, -9.89%
- O=C(NNC1OC(CO)C(O)C(O)C1O)c1cccnc1 (stereo not given) — lower, -18.5%
- CCOC(=O)c1c(-n2cnnn2)sc2c1CCCC2 — higher, 0.53%
- CCCS(=O)(=O)c1nc(S(=O)(=O)c2ccc(Cl)cc2)c(N2CCC(O)CC2)s1 — higher, 9.91%
- CCn1c(-c2ccccc2)ccc(C#N)c1=O — higher, -0.3%
- CC(C)OC(=O)Cn1cc(C#N)c2ccccc21 — higher, 17%
- CCc1cccc2c(C#N)cn(CC(=O)NCCOC)c12 — higher, 2.34%
- CCc1cccc2c(C#N)cn(CC(=O)N3CCOCC3)c12 — lower, -9.31%
- CCOC(=O)Cn1c(-c2ccccc2)cc(SC)c(C#N)c1=O — higher, 37.8%
- COC(=O)Cn1cc(C#N)c2ccccc21 — higher, 51.2%
- Cc1cc(Cl)ccc1OCC(=O)Nc1cccnc1 — higher, 41%
- C[C@]12C(=O)N(c3ccccc3)C(=O)N1[C@H]1c3ccccc3OC[C@@H]1[C@H]2c1ccccc1 — higher, 79%
- Cn1c2ccccc2c2cc(/C=N/NC(=O)c3cc(O)cc(O)c3)ccc21 — lower, -7.45%
- O=C(O)c1cccc(NS(=O)(=O)/C=C/c2ccccc2)c1 — higher, -0.77%
- O=C(O)c1ccc(NS(=O)(=O)/C=C/c2ccccc2)cc1 — lower, -4.07%
- O=C(Nc1ccc(F)cc1)C1CCCCC1 — higher, 42.2%
- CC(=O)Nc1ccc(NC(=S)NC(=O)C2CCCC2)cc1 — higher, 30.2%
- OCC1(CCOc2ccccc2)CCN(Cc2ccc3c(c2)OCCO3)CC1 — higher, 14.7%
- COC(=O)C(NC(C)=O)(Nc1nc2ccc(S(C)(=O)=O)cc2s1)C(F)(F)F (stereo not given) — lower, -2.55%
- COc1ccc(C(CCNCc2ccc(OC)c(OC)c2)c2ccc(F)cc2)cc1 (stereo not given) — higher, 76.8%
- COc1ccccc1C(CCNCc1ccccc1)c1ccc(OC(C)C)cc1 (stereo not given) — higher, 68.5%
